Results filed as inconclusive are left out. Where a call stands in place of a potency, no number is given. Active and inactive are the calls of the source. The call rests on the fitted dose curve; in most records, active means well fitted curve in the direction sought with a large enough effect; inconclusive means small, poorly fitted or top-dose-only effect, or another doubt; inactive means no such curve, though single readings can be large; an effect the other way counts as inactive or inconclusive.

The subject of the first assay is Zika virus NS2B-NS3 protease (linked construct). Kind of assay: Primary screen NINDS Rhodamine qHTS for Zika virus inhibitors (AID 1347160). Further: nearly all actives have a fitted effect of over 55% in size. Further: potency means the concentration at half of the fitted maximal effect. The conditions noted are these: purified NS2B-NS3 protease, Rhodamine110 substrate fluorescence; series mostly up to 57.1 µM. A digest of the protocol:
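Aprotinin served as in-plate control. Conditions: 25 nM linked NS2B-NS3, pH 8.0 Tris buffer, titrated compounds, 15 min preincubation and 15 min reaction with 1.5 microM Rhod110 substrate at room temperature.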
For `CN1[C@@H]2CC[C@H]1CC(OC(=O)C(CO)c1ccccc1)C2` (stereo not given in full), the Potency entry is “inactive”.

In the case of `CCNC(=O)[C@H]1O[C@@H](n2cnc3c(N)nc(NCCc4ccc(CCC(=O)O)cc4)nc32)[C@H](O)[C@@H]1O`, the Potency result was “inactive”.

For `COc1ccc(/C=C/C(=O)Nc2ccccc2C(=O)O)cc1OC`, the Potency result was “inactive”.

Regarding `CC1(C)[C@@H](O[C@H]2O[C@H](C(=O)O)[C@@H](O)[C@H](O)[C@H]2O[C@@H]2O[C@H](C(=O)O)[C@@H](O)[C@H](O)[C@H]2O)CC[C@]2(C)[C@H]3C(=O)C=C4[C@@H]5C[C@@](C)(C(=O)O)CC[C@]5(C)CC[C@@]4(C)[C@]3(C)CC[C@@H]12`, the Potency entry was “inactive”.

In the case of `COC(=O)[C@H]1[C@H]2C[C@@H]3c4[nH]c5cc(OC)ccc5c4CCN3C[C@H]2C[C@@H](OC(=O)/C=C/c2cc(OC)c(OC)c(OC)c2)[C@@H]1OC`, the Potency result is “inactive”.

In the case of `CC1(C)S[C@@H]2[C@H](NC(=O)[C@H](NC(=O)N3CCN(S(C)(=O)=O)C3=O)c3ccccc3)C(=O)N2[C@H]1C(=O)O`, the Potency entry was “inactive”.

In the case of `O=C(O)[C@H](CC(=O)N1C[C@H]2CCCC[C@H]2C1)Cc1ccccc1`, the Potency result was “inactive”.

In the case of `COc1cc(/C=C/C(=O)N2CCN(CC(=O)N3CCCC3)CC2)cc(OC)c1OC`, the Potency entry was “inactive”.

Consider `CC1(C)S[C@@H]2[C@H](NC(=O)[C@H](N)c3ccc(O)cc3)C(=O)N2[C@H]1C(=O)O`, for which the Potency result is “inactive”.

Turning to `C[C@H](O)[C@H](O)[C@H]1CNc2nc(N)[nH]c(=O)c2N1`, the Potency result is “inactive”.

Turning to `CC(=O)O[C@H]1C[C@@]2(C)[C@@H](C[C@@H](O)[C@H]3[C@@]4(C)CC[C@@H](O)[C@@H](C)[C@@H]4CC[C@@]32C)/C1=C(\CCC=C(C)C)C(=O)O`, the Potency result is “inactive”.

Regarding `CC1(C)[C@@H](O)CC[C@]2(C)[C@H]3C(=O)C=C4[C@@H]5C[C@@](C)(C(=O)O)CC[C@]5(C)CC[C@@]4(C)[C@]3(C)CC[C@@H]12`, the Potency is 14.1 µM (active).

The target in a further assay is Lysine-specific demethylase 5B (Homo sapiens) (UniProt Q9UGL1). Put plainly: Optimization screen for KDM5B Histone Demethylases FDH coupled qHTS against the LOPAC library (AID 1347166). The conditions noted are these: KDM5B demethylation, FDH-coupled NADH fluorescence (FDH is formaldehyde dehydrogenase); series mostly up to 57.5 µM. The essentials: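 KDM5BDeltaAP (200nM final) in 50mM HEPES pH 7.5, 0.01% Tween-20 was preincubated with compound for 10 min at room temperature. A substrate mix of 12.5uM H3K4Me3, 25uM a-ketoglutarate, ascorbate, Fe2+, NAD+ and formaldehyde dehydrogenase was then added. NADH fluorescence (340/450 nm) was read initially and after 30 min.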
Chain of Lysine-specific demethylase 5B (Homo sapiens) (Q9UGL1 whole entry, looked up): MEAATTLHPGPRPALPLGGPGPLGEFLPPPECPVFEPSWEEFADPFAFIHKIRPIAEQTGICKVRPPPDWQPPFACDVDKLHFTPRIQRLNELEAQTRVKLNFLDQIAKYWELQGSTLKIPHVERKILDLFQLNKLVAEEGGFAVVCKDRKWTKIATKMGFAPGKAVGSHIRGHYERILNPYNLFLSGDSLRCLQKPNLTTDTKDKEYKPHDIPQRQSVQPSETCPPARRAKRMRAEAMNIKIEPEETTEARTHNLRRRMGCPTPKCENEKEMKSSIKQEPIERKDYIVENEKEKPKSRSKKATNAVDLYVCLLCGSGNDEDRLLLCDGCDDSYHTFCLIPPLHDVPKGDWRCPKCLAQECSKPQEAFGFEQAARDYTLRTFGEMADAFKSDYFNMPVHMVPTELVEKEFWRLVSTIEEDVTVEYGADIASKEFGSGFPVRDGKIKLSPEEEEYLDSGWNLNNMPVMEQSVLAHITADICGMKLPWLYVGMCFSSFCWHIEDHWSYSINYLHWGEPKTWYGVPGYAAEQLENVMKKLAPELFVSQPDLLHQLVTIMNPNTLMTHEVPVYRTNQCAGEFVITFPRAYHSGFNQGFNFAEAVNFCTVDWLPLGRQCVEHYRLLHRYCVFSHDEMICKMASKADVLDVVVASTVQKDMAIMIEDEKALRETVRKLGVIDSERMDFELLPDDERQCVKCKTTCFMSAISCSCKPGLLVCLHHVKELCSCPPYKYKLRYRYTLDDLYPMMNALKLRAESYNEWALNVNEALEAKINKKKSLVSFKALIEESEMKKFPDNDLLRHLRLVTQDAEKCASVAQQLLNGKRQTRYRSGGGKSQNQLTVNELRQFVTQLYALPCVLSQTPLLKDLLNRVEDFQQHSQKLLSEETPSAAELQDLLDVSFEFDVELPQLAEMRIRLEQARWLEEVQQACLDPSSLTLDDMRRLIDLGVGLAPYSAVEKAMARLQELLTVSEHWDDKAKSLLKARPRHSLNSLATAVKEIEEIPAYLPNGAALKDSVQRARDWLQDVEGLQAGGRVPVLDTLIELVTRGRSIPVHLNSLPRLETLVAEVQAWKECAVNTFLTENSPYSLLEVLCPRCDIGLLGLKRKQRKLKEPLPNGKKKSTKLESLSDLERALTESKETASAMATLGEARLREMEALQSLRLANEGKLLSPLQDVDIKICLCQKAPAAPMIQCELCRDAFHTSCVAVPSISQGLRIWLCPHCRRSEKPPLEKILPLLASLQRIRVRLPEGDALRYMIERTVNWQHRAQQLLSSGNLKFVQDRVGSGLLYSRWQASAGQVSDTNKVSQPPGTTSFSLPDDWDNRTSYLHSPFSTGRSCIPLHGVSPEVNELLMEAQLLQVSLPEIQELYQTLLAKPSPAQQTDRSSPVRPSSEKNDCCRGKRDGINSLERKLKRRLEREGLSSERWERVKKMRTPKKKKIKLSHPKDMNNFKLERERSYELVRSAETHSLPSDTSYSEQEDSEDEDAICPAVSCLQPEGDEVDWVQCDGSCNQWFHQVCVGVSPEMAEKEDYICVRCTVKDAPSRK
A general note: In qHTS, concentration-response curves come from the screen itself.
With `COc1ccccc1N1CCN(CCCCNS(=O)(=O)c2cccc3c(N(C)C)cccc23)CC1`, the call was inactive.

As for `CC(COc1ccc(/C=C/c2ccccc2)cc1)[N+](C)(C)C` (stereo not given), the outcome was inactive.

On to `O=C(O)CC1CC(c2ccccc2)=NO1` (stereo not given), for which the outcome was inactive.

With `CC[C@@H](C)[C@H]1O[C@]2(CC[C@H]1C)C[C@@H]1C[C@@H](CC=C(C)[C@@H](O[C@H]3C[C@H](OC)[C@@H](O[C@H]4C[C@H](OC)[C@@H](O)[C@H](C)O4)[C@H](C)O3)[C@@H](C)C=CC=C3CO[C@@H]4[C@H](O)C(C)=C[C@@H](C(=O)O1)[C@]34O)O2`, the call was inactive.

For the compound `O=C(O)[C@@H]1C[C@H](C(=O)O)N1`, the call was inactive.

`Cc1ccc(C(=O)O[C@H](C(=O)O)[C@@H](OC(=O)c2ccc(C)cc2)C(=O)O)cc1` (tested in a mixture with another compound): the compound was called inactive.

As to `NC(=O)C1=CN(C2OC(COP(=O)(O)OP(=O)(O)OC[C@H]3O[C@@H](n4cnc5c(N)ncnc54)[C@H](OP(=O)(O)O)[C@@H]3O)C(O)C2O)C=CC1` (stereo not given in full), the compound was classed as inactive.

In the case of `CC(C)ON([C@@H](C(=O)NO)C(C)C)S(=O)(=O)c1ccc(-c2ccccc2)cc1`, the call was inactive.

Consider `COc1ccc(/C=C/C(=O)Nc2ccccc2C(=O)O)cc1OC`, for which the compound was called inactive.

Regarding `NCCNC(=O)c1ncsc1-c1cccc(F)c1`, the result was inactive.

Turning to `CCCCCCCCCCCCCCCCCC(=O)NCC(COP(=O)([O-])OCC[N+](C)(C)C)OCC` (stereo not given), the call was inactive.

With `COc1ccccc1N1CCN(CCN(C(=O)c2ccc(I)cc2)c2ccccn2)CC1`, the compound was classed as inactive.

Consider `CCCCCCCCCCCCCCCCCCNC(=O)OCC(COP(=O)([O-])OCC[n+]1ccsc1)OC` (stereo not given), for which the result was inactive.

On to `C[N+](C)(C)CC(=O)[O-]`, for which the compound was called inactive.

For the compound `C#CCN1C(C)=C(C(=O)OC)C(c2cccc([N+](=O)[O-])c2)C(C(=O)OCC)=C1C` (stereo not given), the compound was classed as inactive.

Regarding `COc1cc(OC)c(/C=C2/C(=O)Nc3ccccc32)c(OC)c1`, the result was inactive.

On to `CN(C)CCCO[C@@H]1[C@H]2OC(C)(C)O[C@H]2O[C@@H]1[C@H](O)CO`, for which the compound was classed as inactive.

With `CCCCN1CCC(n2c(=O)[nH]c3ccccc32)CC1`, the result was inactive.

With `N=C(N)SCCc1ccc(CCSC(=N)N)cc1`, the outcome was inactive.

In the case of `CN(C)c1nc2c(Br)c(Br)c(Br)c(Br)c2[nH]1`, the compound was called inactive.

Consider `O=C(O)/C=C/C(O)c1ccc(Cl)cc1` (stereo not given), for which the call was inactive.

On to `O=C1O/C(=C/Br)CCC1c1cccc2ccccc12` (stereo not given), for which the outcome was inactive.

Regarding `CCCCCCCCCCCCCCCC(=O)NCC(COP(=O)([O-])OCC[N+](C)(C)C)OCC` (stereo not given), the outcome was inactive.

The values above are taken from PubChem BioAssay (NCATS).
